Compounds with a hit are over-represented: about 7.1% of the library has one in this group of screens.
LASV entry inh: blocks Lassa virus binding or cell entry; Lassa virus pseudotyped entry inhibition, cell-based qHTS; Potency, µM (titrated, usually from 49.2 µM), actives largely listed as inhibitors; 18,000 tested, 4.1% active
MARV entry inh: inhibitors of Marburg virus binding or entry into cells. Marburg virus pseudotype entry/binding inhibition, cell-based. Potency, µM (doses to about 49.2 µM), hits mostly inhibitors. 18,000 tested, 6.5% active. AID 720532
A number is an active result; i = inactive; ? = inconclusive; nt = no result shown; ! = a repeat was not active; [ ] = dose if it differs, or a comment. The call rests on the fitted dose curve; tested in HEK293 cells.

SMILES	LASV entry inh	MARV entry inh
COC(=O)N[C@H](C(C(=O)OC)=C(C)NCc1ccccc1)c1cccc(F)c1	i[8.59 µM]	i[8.59 µM]
COC(=O)C1=C(C)NC(C)=C(C(=O)NCCCN2CCC(c3ccccc3)(c3ccccc3)CC2)C1c1ccc([N+](=O)[O-])cc1 (configuration not stated)	?	3.16µM
Nc1ccc2cc3ccc(N)cc3nc2c1	25.1µM	10µM
O[C@H]1CN(Cc2cccs2)[C@@H](c2ccccc2)C[C@H]1n1cc(C2CC2)nn1	i	i
COc1ccc(COC(=O)NN=C2C[C@@H](O)[C@@H](O)[C@@H]3[C@H]4C(=O)N(c5ccc(F)cc5F)C(=O)[C@@H]4CC[C@H]23)cc1	1.33µM	i[8.59 µM]
Nc1nccc(-c2c(-c3ccc(F)cc3)nn3cc(C(F)(F)F)ccc23)n1	i	i
CCOC(=O)[C@]12C[C@@H]3CCN(C(=O)N(C(C)=O)[C@@H]1c1ccccc1)[C@@H]32	i[8.59 µM]	i[8.59 µM]
C=CCN1CC[C@]23c4c5ccc(O)c4OC2C(=O)CC[C@]3(O)C1C5 (some centres not stated)	i	i
CCCCNc1c(C(=O)OCC)c(C)nc2c1cnn2CC	25µM!	7.9µM!
C=C[C@@](C)(O)C1CC2C=CCOP(=O)(O2)O1 (some centres not stated)	i	i
COc1ccc(/C=C/C(=O)CC(=O)/C=C/c2cccc(O)c2OC)cc1O	10µM	8.9µM
CC(=O)Nc1ccc(-c2nc3ccc(Cl)cc3[nH]2)cc1	i	i
CCCC[C@@H](C=O)NC(=O)[C@H](CC(C)C)NC(=O)OCc1ccccc1	20µM	?
C=C(C)C(=O)C=CC=Cc1ccccc1	nt	i[8.59 µM]
COc1ccc(CN2CCC3(CC2)c2ccccc2[C@@H](NC(=O)c2ccccc2OC)[C@@H]3O)cc1O	i	i
CC(C)=CCCC(C)=CCON=C1C[C@@H](O)[C@@H](O)[C@@H]2[C@H]3C(=O)N(Cc4ccccc4)C(=O)[C@@H]3CC[C@@H]12	i[8.59 µM]	i[8.59 µM]
CC1O[C@@H](OC2CC(O)[C@@]3(CO)C4C(O)C[C@@]5(C)C(C6=CC(=O)OC6)CC[C@]5(O)C4CC[C@]3(O)C2)C(O)C(O)C1O (some centres not stated)	0.316µM	0.282µM
CCOC(=O)C1Oc2ccccc2C(C(=O)OC)=C1C(=O)OC (configuration not stated)	i	i
C[N+](C)(C)CC#CCOC(=O)Nc1cccc(Cl)c1	i	i
COc1cc(/C=C/C(=O)O)ccc1O	i	i
C=CCN1C(=O)[C@@]2(CC(C)=CC[C@@H](C)O2)c2ccccc21	i[8.59 µM]	i[8.59 µM]
COc1cc(-c2coc3cc(OC)c(OC)c(OC)c3c2=O)cc(OC)c1OC	i	i
Cc1[nH]ccc2c1[nH]c1cc(=O)ccc12	?	13µM
CC(C)C[C@H]1COc2c(Cl)cccc2S(=O)(=O)N1Cc1ccc(F)cc1	i	i
CCC(C)c1cc([N+](=O)[O-])cc([N+](=O)[O-])c1OC(C)=O (configuration not stated)	i	i
SMILES	LASV entry inh	MARV entry inh
CCCOC(=O)c1cc(O)c(O)c(O)c1	i	25µM
CC(C)CC(NC(=O)CN)C(=O)NC(Cc1ccccc1)C(=O)O (configuration not stated)	i	i
Clc1ccccc1C(c1ccccc1)(c1ccccc1)n1ccnc1	12.6µM	11.2µM
CCOC(=O)CN1C(=O)NC(c2cccc(C(F)(F)F)c2)C(C(C)=O)=C1C (configuration not stated)	i[8.59 µM]	i[8.59 µM]
O=C(NCCN1CCOCC1)c1cnn(-c2nccc(-c3ccccc3C(F)(F)F)n2)c1C1CC1	i	i
Nc1nc(=S)c2[nH]cnc2[nH]1	2.8µM	3.2µM
CC1=CC[C@@H](COc2ccccc2)O[C@@]2(C1)C(=O)N(Cc1ccccc1C(F)(F)F)c1ccccc12	i[8.59 µM]	i[8.59 µM]
C(#CCN1CCCC1)CN1CCCC1	?	8.91µM
Oc1cc(Cl)ccc1Oc1ccc(Cl)cc1Cl	25µM!	35µM!
CCN1C(=NCCc2ccccn2)NC(c2cccc(C(F)(F)F)c2)C(C(=O)OC)=C1C (configuration not stated)	i[8.59 µM]	i[8.59 µM]
CC1=C(O)C(=O)[C@H]2O[C@@H]2C1=O	11µM	i
C[C@]12CC[C@H](O)C[C@H]1CC[C@@H]1[C@@H]2CC[C@]2(C)[C@@H](c3ccc(=O)oc3)C[C@H]3O[C@]132	2.82µM	2.51µM
COc1ccc(C(=O)c2c(C)n(CCN3CCOCC3)c3ccccc23)cc1	i	i
O=C(OCc1cn([C@@H]2CN(C(=O)c3cccs3)[C@@H](c3ccc(Cl)cc3)C[C@@H]2O)nn1)c1ccccc1	i	i
O=C(O)C1=CCCN(CCOC(c2ccc(C(F)(F)F)cc2)c2ccc(C(F)(F)F)cc2)C1	i	i
COc1ccc2c(c1)CO[C@H]([C@H](O)COC(C)=O)[C@H]2C=Cc1ccccc1	i[8.59 µM]	i[8.59 µM]
CCCCCCCCCC=C[C@@H]1C[C@H]2C=CCO[P@@](=O)(O1)O2	i	i
CCC(O)CNC(=O)c1cnn(-c2ncc3c(n2)-c2ccc(OC)cc2CC3)c1C1CC1 (configuration not stated)	i	i

Assay outcomes as filed in PubChem BioAssay.
